The text below walks through data of PubChem BioAssay AID1508625 (Wald Lab, School of Medicine, Case Western Reserve …, 2021).

This assay in a line: enhancers of NK cell killing of ovarian tumor cells, primary screen, imaging, OVCAR3, primary NK cells, calcein-AM imaging (AID 1508625).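 Also: compound given to NK cells 16 h before adding targets at 1.5 to 1 ratio.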 The settings on record: OVCAR3 lysis by primary NK cells, at 5 µM; z-score: measured here: robust Z-score, single-point normalisation.

SMILES strings stand for the structures.

As to `Cc1ccccc1C(=O)N1N=C(c2ccc(F)cc2)CC1(O)C(F)(F)F` (centres undefined), the corrected activity, negative = more killing is -4.55% and the z-score was -2.44.
For `O=C(NC(=S)NN1CCOCC1)c1ccc(Br)cc1`, the corrected activity, negative = more killing is -1.04% and the z-score is -0.33.
Taken in the same sequence, the figures for `O=C1OC(c2cccc(Cl)c2)=NC1=Cc1ccc(F)cc1` were -4.47% and -1.9.
Take `CSc1nnc2c(n1)OC(c1ccc(C(=O)O)cc1)Nc1ccccc1-2` (centres undefined): the corrected activity, negative = more killing was -1.74% and the z-score is -0.616.
Take `COc1ccccc1CNC(=O)C1CCN(S(=O)(=O)c2cccc3nonc23)CC1`: the corrected activity, negative = more killing is -5.24% and the z-score is -1.49.
For the compound `Cc1ccc(C(=O)O)c(C(=O)Nc2cccnc2)c1`, the corrected activity, negative = more killing is -0.349% and the z-score was -0.143.
On to `CC(C(=O)O)N1C(=O)C2C3CCC(C3)C2C1=O` (centres undefined), for which the corrected activity, negative = more killing was 1.01% and the z-score was 0.359.
`O=C(O)c1cc(Cl)ccc1NS(=O)(=O)c1ccc(Cl)cc1`: the corrected activity, negative = more killing is -1.75% and the z-score was -0.369.
As for `CCCc1sc(N2CCN(C(=O)c3ccccc3)CC2)nc1-c1ccccc1`, the corrected activity, negative = more killing is -5.71% and the z-score was -1.77.
Consider `CCOc1ccc(-c2cc(C(=O)NN=Cc3cccnc3)[nH]n2)cc1`, for which the corrected activity, negative = more killing was -4.91% and the z-score was -2.15.
For `O=C(c1cccc(F)c1)N1CCN=C1SCc1ccc(Br)cc1`, the corrected activity, negative = more killing is -4.87% and the z-score is -1.2.
With `Cc1c(NC(=O)COc2ccc(Oc3ccccc3)cc2)c(=O)n(-c2ccccc2)n1C`, the corrected activity, negative = more killing was 1.22% and the z-score is 0.434.
The matching figures for `COc1ccccc1N1C(=O)C2C(C(C)=O)=NN(c3ccc(Cl)cc3)C2C1=O` (centres undefined): -1.87% and -0.704.
Take `Brc1cccc(-c2nnc3sc(CN4CCOCC4)cn23)c1`: the corrected activity, negative = more killing was -6.12% and the z-score is -1.74.
In the case of `COc1ccccc1CNC(=O)C(C)Oc1cccc(Cl)c1` (centres undefined), the corrected activity, negative = more killing was -1.41% and the z-score was -0.785.
Take `COc1cccc(CCNc2ccc(N3C(=O)C4CCC(C)CC4C3=O)cc2[N+](=O)[O-])c1` (centres undefined): the corrected activity, negative = more killing is -3.2% and the z-score is -1.17.
Regarding `Cc1cc(C)cc(NC(=O)c2ccccc2OCC(=O)N2CCc3ccccc32)c1`, the corrected activity, negative = more killing was -2.33% and the z-score is -1.3.
`Cc1ccc(N2C(=O)C(N3C(=O)c4cccc([N+](=O)[O-])c4C3=O)C2c2ccc(F)cc2)cc1F` (centres undefined): the corrected activity, negative = more killing is -2.91% and the z-score was -0.904.
On to `COCc1cc(C)[nH]c(=O)c1C(=O)NC12CC3CC(CC(C3)C1)C2`, for which the corrected activity, negative = more killing was -5.27% and the z-score was -1.57.
Regarding `COc1cc(C=Nc2ccc(Oc3ccccc3)cc2)ccc1OC(C)=O`, the corrected activity, negative = more killing is -3.39% and the z-score is -1.34.
As for `O=C(NN=Cc1cccnc1)c1cc(C2CC2)[nH]n1`, the corrected activity, negative = more killing is -2.36% and the z-score is -1.03.
As for `N#Cc1ccccc1NC(=O)CSc1nnc(N)s1`, the corrected activity, negative = more killing is 2.04% and the z-score was 0.632.
`CCCSc1nc2c([nH]c3ccccc32)c(=O)n1-c1ccc(F)cc1`: the corrected activity, negative = more killing is -3.57% and the z-score was -0.888.
Taken in the same sequence, the figures for `CCOC(=O)c1ccc2c(c1)[C@@H]1C=CC[C@@H]1[C@H](c1ccccc1C(F)(F)F)N2` were -3.03% and -0.905.
For the compound `Cc1ccc(-n2cnc3cc(C(=O)NCC4CCCO4)ccc32)cc1Cl` (centres undefined), the corrected activity, negative = more killing was -0.997% and the z-score is -0.269.
On to `CCOc1ccc(NS(=O)(=O)c2ccc3[nH]cc(C(=O)NCC4CCCO4)c(=O)c3c2)cc1` (centres undefined), for which the corrected activity, negative = more killing was -2.15% and the z-score is -0.527.
The matching figures for `COc1ccccc1OCC(=O)N=Nc1c(O)[nH]c2c(C)cc(Br)cc12`: -2.87% and -1.13.
`CCN(C(=O)c1c(-c2ccccc2)noc1C)C1CCCCC1`: the corrected activity, negative = more killing was -2.37% and the z-score was -0.905.
With `CCCNS(=O)(=O)c1ccc(F)c(C(=O)Nc2cc(C)ccc2OC)c1`, the corrected activity, negative = more killing was -6% and the z-score was -1.62.
`N#CCCCSc1nnnn1-c1ccccc1`: the corrected activity, negative = more killing was -7.28% and the z-score is -2.25.
On to `CCCc1cc(=O)oc2cc3oc4c(c3cc12)CCCC4`, for which the corrected activity, negative = more killing is -1.47% and the z-score was -0.438.
On to `CCc1ccccc1N1C(=O)C2C(c3ccc(Br)cc3)OC3(C(=O)c4ccccc4C3=O)C2C1=O` (centres undefined), for which the corrected activity, negative = more killing is 0.455% and the z-score was 0.141.
Taken in the same sequence, the figures for `COC(=O)c1cc(C=O)c(O)c(C=O)c1` were -2.3% and -1.01.
Regarding `CC(=O)SCCC(=O)N1C(C)CCCC1C(=O)O` (centres undefined), the corrected activity, negative = more killing was -3.02% and the z-score is -1.19.
Consider `COc1ccc(OC)c(NC(=O)c2cc3cccc(OC)c3oc2=O)c1`, for which the corrected activity, negative = more killing was -3.03% and the z-score is -1.31.
Consider `CCCCOc1ccc(C(=O)N2CCN(C(=O)N(C)C)CC2)cc1`, for which the corrected activity, negative = more killing is -0.23% and the z-score was -0.128.
On to `CCN(CC)S(=O)(=O)c1ccc(C(=O)Nc2nc(-c3ccccc3)c(C(C)=O)s2)cc1`, for which the corrected activity, negative = more killing is -2.77% and the z-score is -0.984.
Take `O=c1[nH]c2ccc(N=Cc3ccc(-c4ccc([N+](=O)[O-])cc4)o3)cc2[nH]1`: the corrected activity, negative = more killing was -0.571% and the z-score is -0.17.
`Cc1cc(C)cc(NS(=O)(=O)c2ccc3[nH]cc(C(=O)NCc4cccs4)c(=O)c3c2)c1`: the corrected activity, negative = more killing was -6.12% and the z-score is -1.5.
The matching figures for `C=CCn1c2ccccc2c2nnc(SCc3[nH]c(C(=O)OCC)c(C)c3C(C)=O)nc21`: -1.4% and -0.435.
Consider `COc1ccc(-c2ccc3c(N)c(C(=O)Nc4ccc(C(C)=O)cc4)sc3n2)cc1`, for which the corrected activity, negative = more killing is -4.48% and the z-score is -1.34.
On to `COCc1cccc(NS(=O)(=O)Cc2ccccc2)c1`, for which the corrected activity, negative = more killing was 0.328% and the z-score was 0.183.
